From PubChem BioAssay
For part of these data: Measured potencies and affinities stand elsewhere. Records with an inconclusive call do not appear. The list shows a part of the results. Calls of active or inactive are those of the source. Unless noted, no rule for the calls is given here.

Tests used:
[1] = molecular target: Adenosylmethionine-8-amino-7-oxononanoate aminotransferase (Mycobacterium tuberculosis (strain ATCC 25618 / H37Rv)) (UniProt P9WQ81); assay: inhibition of purified M. tuberculosis BioA – biochemical, plate reader, cherry-pick samples, dose response (AID 651683)
[2] = cytotoxicity in PAX8-dependent RMG-1 cells, dose response, cell-based, cherry-pick (AID 687029;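 active = signal drop whose fitted half-maximal concentration is at most twice the top valid dose, in every test run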;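 also: cells exposed to compound for 96 hours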)
[3] = cytotoxicity in IOSE-T80 ovarian epithelial cells, dose response, selectivity assay for PAX8 inhibitor project, cell-based, cherry-pick (AID 687032;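 active = fitted half-maximal concentration for viability loss no higher than twice the top valid dose, in every repeat run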;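 also: cells exposed to compound for 96 h before reading; 0% = neutral control wells and -100% = 2 µM mitoxantrone kill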)
[4] = inhibitors of CMV-promoter luciferase reporter, dose response, counter-screen for Pax8 inhibitor project, cell-based, HEK293, luminescence, dry powder (AID 743020;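 active = signal-lowering compounds whose fitted half-maximal concentration is at or below twice the top tested dose in every run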;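 also: HEK293 cells stably expressing the CMV luciferase reporter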)
[5] = inhibitors of PAX8-driven TPO luciferase reporter, dose response, RMG-I cells, cherry-pick (AID 687027;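 active = every replicate test run called active, with the signal dropping as expected and potency within twice the top valid dose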)
[6] = non-specific cell cytotoxicity, dose response, cytotoxicity control for PAX8 inhibitor project, plate reader, dry powder samples (AID 743021)
[7] = IGROV1 ovarian cancer cell cytotoxicity, dose response, PAX8 inhibitor project, plate reader, dry powder samples (AID 743043);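 also: more negative means fewer viable cells or more cytotoxicity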
[8] = IOSE-T80 ovarian epithelial cell cytotoxicity, dose response, cytotoxicity control for PAX8 inhibitor project, plate reader, dry powder samples (AID 743045);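 also: 0% = neutral control median and -100% = positive control median; more negative values mean more cell killing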
[9] = NIH:OVCAR-3 ovarian cancer cell cytotoxicity, dose response, PAX8 inhibitor project, plate reader, dry powder samples (AID 743044); details: NIH:OVCAR-3 ovarian cancer cell viability, hits give low values; at 4.2 µM unless noted
[10] = DNA binders by acridine orange displacement, dose response, counter-screen for EWS/Fli inhibitor project, biochemical, fluorescence polarization, cherry-pick (AID 720586;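 active = fitted curve reaches a 35% signal fall AC35 below twice the sample's top valid tested dose, actives reach about 48 µM in these data; inactive = the rest, including activity in the rising direction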;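 also: 0% = neutral control median and -100% = 10 µM mitoxantrone control median; lower polarization ratio signals compound binding to DNA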)

Measured: max activity

Chain of Adenosylmethionine-8-amino-7-oxononanoate aminotransferase (Mycobacterium tuberculosis (strain ATCC 25618 / H37Rv)) (P9WQ81 whole entry, looked up): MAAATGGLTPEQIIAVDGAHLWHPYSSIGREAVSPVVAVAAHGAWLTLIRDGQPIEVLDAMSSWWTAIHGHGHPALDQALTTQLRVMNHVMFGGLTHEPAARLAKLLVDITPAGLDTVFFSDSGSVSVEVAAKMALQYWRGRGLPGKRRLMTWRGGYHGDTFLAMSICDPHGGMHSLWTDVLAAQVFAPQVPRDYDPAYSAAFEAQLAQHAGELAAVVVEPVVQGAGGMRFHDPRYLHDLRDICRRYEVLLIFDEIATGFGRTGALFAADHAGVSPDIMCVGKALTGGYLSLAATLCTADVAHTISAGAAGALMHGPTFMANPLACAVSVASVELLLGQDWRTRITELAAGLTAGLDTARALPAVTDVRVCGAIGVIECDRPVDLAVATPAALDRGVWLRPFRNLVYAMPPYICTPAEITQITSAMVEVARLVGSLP

Cc1ccc(NCc2nnc(SCC(=O)N3CCc4ccccc43)n2C)cc1
inactive: [1]

O=c1[nH]c2ccccc2n1C1CCN(C(c2cc3ccccc3o2)c2nnnn2Cc2ccccc2)CC1 (stereo unspecified)
inactive: [2] | [3] | [4]

CCCc1nc2ccc(Br)cc2c(=O)n1-c1ccc([N+](=O)[O-])c(C(F)(F)F)c1
inactive: [5] | [2] | [3] | [4] | [6]

NC(=O)c1cn(C2OC(CO)C(O)C2O)c2ncnc(N)c12 (stereo unspecified)
inactive: [2] | [3]

CCC1CN2CCc3cc(OC)c(OC)cc3C2CC1CC1NCCc2c1[nH]c1ccc(O)cc21 (stereo unspecified)
inactive: [2] | [3] | [6]

CC(=CCOc1ccc2ccc(=O)oc2c1)C1=CC(=O)C(C)(C)O1
inactive: [2] | [3] | [6]

COC(=O)C12OCC34C(CC5C(C)=C(O)C(=O)CC5(C)C3C(O)C1O)OC(=O)C(OC(=O)/C=C(\C)C(C)C)C24 (stereo unspecified)
inactive: [2] | [3] | [6]

COc1cccc(C(c2nnnn2-c2ccc3c(c2)OCCO3)N2CCC(n3c(=O)[nH]c4ccccc43)CC2)c1OC (stereo unspecified)
inactive: [2] | [3] | [6]

CC12CCC3C(CCC4(O)CC(O)CCC34C=NO)C1(O)CCC2C1=COC(=O)C1 (stereo unspecified)
inactive: [2] | [3] | [4] | [6]

C[C@@H]1O[C@@H](O[C@@H]2C=C3CCC4C(CC[C@]5(C)[C@@H](c6ccc(=O)oc6)CC[C@]45O)[C@@]3(C)CC2)[C@H](O)[C@H](O)[C@H]1O (stereo partly specified)
inactive: [2] | [3] | [4] | [6]

C[C@@H]1O[C@@H](O[C@H]2C[C@@H](O)[C@]3(CO)[C@H]4[C@H](O)C[C@]5(C)[C@@H](C6COC(=O)C6)CC[C@]5(O)[C@@H]4CC[C@]3(O)C2)[C@H](O)[C@H](O)[C@H]1O (stereo partly specified)
inactive: [2] | [3] | [6]

COC1CC2C=C(C)C=CC=CC(=O)NC(c3ccccc3)CC=CCCC(O)CC(=O)C2=C1O (stereo unspecified)
inactive: [2] | [4]

C[C@]12CC[C@H](O)C[C@H]1CC[C@@H]1[C@@H]2CC[C@]2(C)[C@@H](C3=CC(=O)OC3)CC[C@]12O
inactive: [2] | [4] | [6]

O=C(Cc1cccnc1)N1CCCCN2[C@H](C1)[C@H](c1ccc(C#CC3CCCC3)cc1)[C@@H]2CO
inactive: [2] | [3] | [4] | [6] | [7] | [8]

CCC(C)C1NC(=O)C(NC(=O)C(CC(C)C)N(C)C(=O)C2CCCN2C(=O)C(C)O)C(C)OC(=O)C(Cc2ccc(OC)cc2)N(C)C(=O)C2CCCN2C(=O)C(CC(C)C)NC(=O)[C@H](C)C(=O)[C@H](C(C)C)OC(=O)CC1O (stereo partly specified)
inactive: [2] | [4] | [6]

CC(=O)OC(C)(C)/C=C/C(=O)C(C)(O)C1C(O)CC2(C)C3CC=C4C(CC(O)C(=O)C4(C)C)C3(C)C(=O)CC12C (stereo unspecified)
inactive: [2] | [3] | [4] | [6]

COc1cc(C2c3cc4c(c(O)c3CC3COC(=O)C32)OCO4)cc(OC)c1OC (stereo unspecified)
inactive: [2] | [3] | [6]

O=C1NC2C(O)C(O)C(O)C(O)C2c2cc3c(c(O)c21)OCO3 (stereo unspecified)
inactive: [2] | [3] | [6]

O=C(C1CC1)N1C[C@@H]2N[C@H](C1)[C@@H]2c1ccc(-c2ccncc2)cc1
inactive: [2] | [3] | [6]

CC[C@@]1(O)C(=O)OCc2c1cc1n(c2=O)Cc2cc3c(NC(=O)CN)cccc3nc2-1
inactive: [2] | [3] | [4] | [6]

COC(=O)C1=C(c2ccc(F)cc2OCc2ccccc2)C[C@@H]2CC[C@H]1N2C(=O)NCc1ccc2[nH]ccc2c1
inactive: [2] | [3] | [4] | [6]

COC(=O)C1=C(c2ccc(F)cc2OCc2ccccc2)C[C@@H]2CC[C@H]1N2C(=O)NC1Cc2ccccc2C1
inactive: [2] | [3] | [4] | [6]

COc1cc2c(c(OC)c1OC)-c1ccc(O)cc1[C@@H](NC(C)=O)CC2
inactive: [2] | [3] | [4] | [6]

CC1CCC/C=C/C2CC(O)CC2C(O)/C=C/C(=O)O1 (stereo unspecified)
inactive: [2] | [3] | [6]

C[C@]12CC[C@H](O)C[C@H]1CC[C@@H]1[C@@H]2C[C@@H](O)[C@]2(C)[C@@H](C3=CC(=O)OC3)CC[C@]12O
inactive: [2] | [3] | [6]

COC1C(O)C(C)OC(OC2CCC3(C)C(CCC4C3C(O)CC3(C)C(C5=CC(=O)OC5)CCC43O)C2)C1O (stereo unspecified)
inactive: [2] | [3] | [6]

CN(C)CC(C(=O)Cc1ccccc1)c1ccccc1 (stereo unspecified)
inactive: [2] | [4] | [6]

O=C(Cc1ccccn1)N1CCCCN2[C@@H](CO)[C@@H](c3ccc(-c4ccccc4F)cc3)[C@@H]2C1
inactive: [2] | [3] | [4] | [7] | [9] 31.6% [at 0.5 µM] | [8]

CN1C2CCC1/C(=C/c1ccccn1)C(=O)/C2=C\c1ccccn1
inactive: [2] | [3] | [6]

O=C(Cc1ccncc1)N1CCCCN2[C@H](C1)[C@H](c1ccc(C#Cc3ccccc3F)cc1)[C@@H]2CO
inactive: [2] | [3] | [4] | [6] | [8]

CC(=O)OC1CC(OC2C(O)CC(OC3C(O)CC(OC4CCC5(C)C(CCC6C5CCC5(C)C(C7=CC(=O)OC7)CCC65O)C4)OC3C)OC2C)OC(C)C1OC1OC(CO)C(O)C(O)C1O (stereo unspecified)
inactive: [2] | [3] | [6]

Cc1ccc(OC(=O)N(C)C[C@@H]2OCc3ccccc3-c3c(n(C)c4ccccc34)C(=O)N([C@@H](C)CO)C[C@H]2C)cc1
inactive: [2] | [3] | [6] | [7] | [8]

O=C(c1ccccc1)C(CN1CCCC1)c1ccccc1 (stereo unspecified)
inactive: [2] | [3] | [6]

C[C@H]1CCC/C=C/[C@@H]2C[C@H](O)C[C@H]2[C@H](O)/C=C/C(=O)O1
inactive: [2] | [3] | [4] | [6]

O=C(Cc1cccnc1)N1CCCCN2[C@H](C1)[C@H](c1ccc(/C=C/c3ccccc3)cc1)[C@@H]2CO
inactive: [2] | [3] | [4] | [7] | [8]

COc1cccc(C(c2nnnn2Cc2ccccc2)N2CCC(n3c(=O)[nH]c4ccccc43)CC2)c1OC (stereo unspecified)
inactive: [2] | [3] | [6]

COc1ccc(CC2C(=O)NC(C)C(=O)N(C)C3C(=O)N(C)C(Cc4ccc(O)c(c4)Oc4ccc(cc4)C3O)C(=O)NC(C)C(=O)NC(C)C(=O)N2C)cc1 (stereo unspecified)
inactive: [2] | [3] | [6]

CC12CCC3C(CCC4(O)CC(O)CCC34C=O)C1(O)CCC2C1=CC(=O)OC1 (stereo unspecified)
inactive: [2] | [3] | [6]

C[C@]12CC[C@H]3[C@@H](CC[C@]4(O)C[C@@H](O)CC[C@]34C=O)[C@@]1(O)CC[C@@H]2C1=CC(=O)OC1
inactive: [6]

CC(=O)OC(C)(C)/C=C/C(=O)C(C)(O)C1[C@H](O)C[C@@]2(C)C3CC=C4C(CC[C@@H](O)C4(C)C)[C@]3(CO)C(=O)C[C@]12C (stereo partly specified)
inactive: [2] | [4] | [6]

O=C1NC(=O)N(CCc2ccc(F)cc2)C(=O)/C1=C/C=C/c1ccccc1
inactive: [10]

CC(=O)OC1CC(OC2C(O)CC(OC3C(O)CC(OC4CCC5(C)C(CCC6C5CC(O)C5(C)C(C7=CC(=O)OC7)CCC65O)C4)OC3C)OC2C)OC(C)C1OC1OC(CO)C(O)C(O)C1O (stereo unspecified)
inactive: [2] | [6]

CC1OC(OC2C=C3CCC4C(CCC5(C)C(c6ccc(=O)oc6)CCC45O)C3(C)CC2)C(O)C(OC2OC(CO)C(O)C(O)C2O)C1O (stereo unspecified)
inactive: [2] | [6]

Cc1c(C(=O)c2cccc3ccccc23)c2cccc3c2n1[C@H](CN1CCOCC1)CO3
inactive: [2] | [4] | [6]

C[C@]12CCC3C(CCC4=CC(O)CC[C@@]43/C=N/O)C1(O)CCC2C1=CC(=O)OC1 (stereo partly specified)
inactive: [4]

CC12CCC(O)CC1CCC1C2CCC2(C)C(C3=CC(=O)OC3)CCC12O (stereo unspecified)
inactive: [2] | [6]

CCCCN=C[C@]12CCC(O)CC1(O)CCC1[C@@H]2CC[C@]2(C)[C@H](C3C=CC(=O)O3)CCC12O (stereo partly specified)
inactive: [4]

N#CC(C#N)=NNc1ccc(-n2ccc(C(F)(F)F)n2)cc1
inactive: [2] | [6]

C[C@@H]1O[C@@H](O[C@@H]2C=C3CC[C@@H]4C(CC[C@]5(C)[C@@H](c6ccc(=O)oc6)CC[C@]45O)[C@@]3(C)CC2)[C@H](O)[C@H](O)[C@H]1O (stereo partly specified)
inactive: [6]

CC1CC(C)(O)CC(C(O)CC2CC(=O)NC(=O)C2)C1=O (stereo unspecified)
inactive: [4] | [6]

O=C1NC2C(=CC(O)C(O)C2O)c2cc3c(cc21)OCO3 (stereo unspecified)
inactive: [2] | [4] | [6]

COc1ccc(C(c2nnnn2Cc2ccccc2)N2CCC(n3c(=O)[nH]c4ccccc43)CC2)cc1 (stereo unspecified)
inactive: [2] | [4] | [6]

CCC(C)(O)C(=O)OC1C(=O)OC2CC3C(C)=CC(=O)C(O)C3(C)C3C4(O)OCC23C1C(C)C4O (stereo unspecified)
inactive: [4] | [6]

COC(=O)C1=C(c2ccc(F)cc2OCc2ccccc2)C[C@@H]2CC[C@H]1N2C(=O)NCc1ccc(C(F)(F)F)cc1
inactive: [2] | [6]

CC1CC(C)CC(C)C(O)C(C#N)=CC=CCC(C2CCCC2C(=O)O)OC(=O)CC(O)C(C)C1 (stereo unspecified)
inactive: [2] | [4] | [6]

COc1ccc(C[C@H]2NC[C@H](O)[C@H]2OC(C)=O)cc1
inactive: [2] | [6]

Cc1ccc(C(=O)N[C@@H](C)CN2C3=NC[C@@H](Cc4ccccc4)N3C[C@H]2Cc2ccc(O)cc2)cc1Br
inactive: [2] | [4] | [6]
